# Data: PubChem BioAssay (NCI)
# About 83,000 compounds went through this panel and 20% of them were active in at least one assay; those are over-represented in the sample as a whole.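 Single-concentration screen, 48 h exposure, 96-well plates. Endpoint: percent growth. Below 10 = active.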 Values without a mark were called inactive. Calls of active or inactive are those of the source.
# Test system: HL-60(TB) leukemia
# Test: NCI-60 one-dose screen, 48 h (100 = growth as untreated, 0 = no growth, -100 = all killed)
# Conditions: 10 µM unless noted
row,Compound,growth
1,COC(=O)C(c1ccccc1)C(CC(=O)c1ccccc1)c1ccccc1 (stereo not drawn),92.5%
2,CC(Br)C(OC(=O)c1ccccc1Cl)c1cc2c(cc1Br)OCO2 (stereo not drawn),103%
3,Nc1nc(Nc2ccc(Cl)cc2)nn1S(=O)(=O)c1ccc(-c2ccc(F)cc2)cc1,110%
4,NS(=O)(=O)c1ccc(Nc2nc3n[nH]c(Nc4ccccc4)c3c(=O)[nH]2)cc1,101%
5,O=C(NCc1ccccc1O)c1cccc2ccccc12,66.7%
6,Clc1nn2c(Cn3cnc4c(NCc5ccccc5)ncnc43)nnc2c2ccccc12,23%
7,COc1cc(OC)c(/C=C/C(=O)c2ccc(Nc3ncnc4ccccc34)cc2)c(OC)c1,2.85% (active)
8,Clc1nc2ccccc2nc1CI,93.8%
9,COc1ccc(-c2nn(-c3cccc(Cl)c3)cc2/C=C2\NC(=S)N(c3ccc(Cl)cc3)C2=O)cc1,24.9%
10,COc1ccccc1NC(=O)n1c(=O)cc(C)c2ccc(O)cc21,105%
11,COc1ccc(C2=C(Br)C(=O)c3nc(C)ccc3C2=O)cc1,66.2%
12,CC(=O)Oc1ccccc1C(=O)N(Cc1ccc2c(Cl)cc(Cl)c(O)c2n1)c1ccccc1,46.7%
13,CC(=O)N1CCN(CCNC(=O)n2cc(-c3ccncc3)c(-c3ccc(O)c(Cl)c3)n2)CC1,106%
14,CCOC(=O)C(CC(=O)O)=C(C(=O)OCC)C(=O)OCC,99.6%
15,O=C1Nc2cc(Cl)ccc2/C1=C\c1c(-c2ccc(F)cc2)nc2ccccn12,-46% (active)
16,C/C=C(/C)n1cnc2c(Nc3ccccn3)nc(Cl)nc21,107%
17,CCN(CC)CCCC(C)Nc1cnc(C(=O)Nc2ccc(Cl)c3cccnc23)cn1 (stereo not drawn),-63.3% (active)
18,CC(C)c1ccc(C(=O)Nc2sc3c(CN(C)C)c(O)ccc3c2C(N)=O)cc1,24.2%
19,C=C1C(=O)O[C@H]2[C@H]1CC/C(COC(=O)c1cccc3ccccc13)=C\CC[C@@]1(C)O[C@@H]21,-47.2% (active)

row,Compound,growth
1,CCOc1cc(/C=N\NC(=O)C[N+](C)(C)C)ccc1O,87.7%
2,O=[N+]([O-])c1ccc(Sc2ncccn2)c([N+](=O)[O-])c1,-31.8% (active)
3,C#CCN(CCCOc1ccc(Cl)cc1Cl)CCCSC(=O)CCCCCN1/C(=C\C=C2/CCCC(/C=C/C3=[N+](CCCCCC(=O)[O-])c4ccccc4C3(C)C)=C2Cl)C(C)(C)c2ccccc21,-44.2% (active)
4,O=C(Cc1ccc(F)c(F)c1)Nc1cc(C2(C(F)(F)F)CC2)nn1Cc1ccccc1,11.9%
5,CN(C)CCS(=O)(=O)Nc1cc(-c2ccc3ncnc(Nc4ccc(F)c(Cl)c4)c3c2)cnc1Cl,-15% (active)
6,Fc1ccc(Cc2ccc(F)cc2)cc1,103%
7,O=c1ccccc(-c2ccc(-c3ccco3)cc2)c1O,-30.3% (active)
8,COc1ccc(-c2ccc(-c3ccc(C(=N)N)cc3)s2)cc1Cl,-48.8% (active)
9,CSCC[C@@H]1C(=O)N(C)[C@H](C(C)(C)C)N1C(=O)c1ccccc1,110%
10,CC(=O)Nc1ccc(-n2cnc3cc(-c4ccc(OCCN5CCCCC5)cc4)ccc32)cc1,98.3%
11,CC(=O)Nc1ccc(C(=O)COc2cccc(/C=C3\CCc4ccccc4C3=O)c2)cc1,89.2%
12,CO[C@H]1/C=C/O[C@@]2(C)Oc3c(C)c(O)c4c(O)c(c(/C=N/N5C(C)CN(Cc6ccccc6)CC5C)c(O)c4c3C2=O)NC(=O)/C(C)=C\C=C\[C@H](C)[C@H](O)[C@@H](C)[C@@H](O)[C@@H](C)[C@H](OC(C)=O)[C@@H]1C (stereo partly drawn),161%
13,COC(=O)c1c2c(c(C)[n+]([O-])c1C)C(=O)C(NCc1ccc(OC)cc1)=CC2=O,-51.1% (active)
14,NC(=S)N/N=C1\c2ccccc2-c2c(F)c(F)c(F)c(F)c21,44.4%
15,Cn1cc(-c2csc(-c3cn(CCCN4CCOCC4)c4ccc(F)cc34)n2)c2cccnc21,69.9%
16,CN1CCN(C(=O)[C@]23CCC(C)(C)C[C@H]2C2=CC[C@@H]4[C@@]5(C)C/C(=C/c6ccncc6)C(=O)C(C)(C)[C@@H]5CC[C@@]4(C)[C@]2(C)CC3)CC1,-41.7% (active)
17,COc1cc(/C=N/NC(=O)CCN2c3ccccc3Sc3ccccc32)cc(OC)c1OC,77.9%
18,CN(C)C(CNc1oc(-c2cccc3ccccc23)nc1C#N)c1ccco1 (stereo not drawn),74.1%
19,C=CCNc1nc(NN2C(=O)c3cccc4cccc(c34)C2=O)nc(-n2cnc3ccccc32)n1,93.9%
